Assay results published in PubChem BioAssay AID1159580 (chemical genetic matrix, 2015).
The campaign covered roughly 5,500 compounds. About 2,000 (36%) were called active. Another 18% or so got no clear call; they are omitted. No stated cut-off is given here; in the data, active means normalized growth mostly below about 0.91 (no sharp cut-off); inconclusive means no clear call, values can overlap the other calls; inactive means mostly above about 0.92. Some of the results follow.

Experiment: chemical genetic growth profiling, strain panel (AID 1159580);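 further: tested at 20 µM; growth read once vehicle control cultures reached saturation at 30 °C; 1 = growth at the plate median or of vehicle wells; lower values mean less growth of the strain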
Conditions: growth OD

Measured: normalized growth

COc1cc(C/C=C/c2ccccc2)c(OC)cc1O
inactive: S. cerevisiae deletion strains, locus YJR066W, strain TOR1, active compounds read low 0.989 | S. cerevisiae deletion strains, locus YJR075W, strain HOC1, active compounds read low 0.935 | S. cerevisiae deletion strains, locus YKL009W, strain mrt4, active compounds read low 1.01 | S. cerevisiae deletion strains, locus YKL068W, active compounds read low 0.954 | S. cerevisiae deletion strains, locus YKL085W, strain MDH1 (second series), active compounds read low 0.965 | S. cerevisiae deletion strains, locus YKL085W, strain MDH1, active compounds read low 0.965 | S. cerevisiae deletion strains, locus YKL160W, strain elf1, active compounds read low 0.95 | S. cerevisiae deletion strains, locus YKR001C, strain vps1, active compounds read low 0.969 | S. cerevisiae deletion strains, locus YKR026C, strain gcn3, active compounds read low 0.956 | S. cerevisiae deletion strains, locus YKR091W, strain srl3, active compounds read low 0.954 | S. cerevisiae deletion strains, locus YLL001W, strain dnm1, active compounds read low 0.926 | S. cerevisiae deletion strains, locus YLL026W, active compounds read low 0.962 | S. cerevisiae deletion strains, locus YLL041C, strain sdh2, active compounds read low 0.949 | S. cerevisiae deletion strains, locus YLR027C, strain aat2, active compounds read low 0.942 | S. cerevisiae deletion strains, locus YLR039C, strain RIC1, active compounds read low 0.91 | S. cerevisiae deletion strains, locus YLR058C, strain SHM2, active compounds read low 0.987 | S. cerevisiae deletion strains, locus YLR102C, strain apc9, active compounds read low 0.964 | S. cerevisiae deletion strains, locus YLR113W, strain HOG1, active compounds read low 1.01 | S. cerevisiae deletion strains, locus YLR221C, strain rsa3, active compounds read low 1 | S. cerevisiae deletion strains, locus YLR258W, strain gsy2, active compounds read low 0.943 | S. cerevisiae deletion strains, locus YLR262C, strain YPT6 (second series), active compounds read low 0.95 | S. cerevisiae deletion strains, locus YLR262C, strain YPT6, active compounds read low 0.967 | S. cerevisiae deletion strains, locus YLR268W, strain sec22, active compounds read low 1 | S. cerevisiae deletion strains, locus YLR320W, strain mms22, active compounds read low 0.982 | S. cerevisiae deletion strains, locus YLR330W, strain CHS5, active compounds read low 0.964 | S. cerevisiae deletion strains, locus YLR342W, strain FKS1 (second series), active compounds read low 1.05 | S. cerevisiae deletion strains, locus YLR342W, strain FKS1, active compounds read low 0.949 | S. cerevisiae deletion strains, locus YLR357W, strain rsc2, active compounds read low 0.883 | S. cerevisiae deletion strains, locus YLR370C, strain arc18, active compounds read low 0.965 | S. cerevisiae deletion strains, locus YLR384C, strain iki3, active compounds read low 0.98 | S. cerevisiae deletion strains, locus YLR418C, strain cdc73, active compounds read low 0.883 | S. cerevisiae deletion strains, locus YML016C, strain PPZ1, active compounds read low 0.963 | S. cerevisiae deletion strains, locus YML032C, strain rad52, active compounds read low 1.02 | S. cerevisiae deletion strains, locus YML120C, strain ndi1, active compounds read low 0.922 | S. cerevisiae deletion strains, locus YML124C, strain tub3, active compounds read low 0.941 | S. cerevisiae deletion strains, locus YMR058W, strain fet3, active compounds read low 0.923 | S. cerevisiae deletion strains, locus YMR078C, strain ctf18, active compounds read low 0.956 | S. cerevisiae deletion strains, locus YMR125W, strain sto1, active compounds read low 0.898 | S. cerevisiae deletion strains, locus YMR129W, active compounds read low 0.96 | S. cerevisiae deletion strains, locus YMR205C, strain PFK2, active compounds read low 0.914 | S. cerevisiae deletion strains, locus YMR223W, strain ubp8, active compounds read low 0.983 | S. cerevisiae deletion strains, locus YMR231W, strain pep5, active compounds read low 0.978 | S. cerevisiae deletion strains, locus YMR307W, strain GAS1, active compounds read low 1.04 | S. cerevisiae deletion strains, locus YNL067W, strain RPL9B, active compounds read low 0.966 | S. cerevisiae deletion strains, locus YNL128W, strain TEP1, active compounds read low 0.944 | S. cerevisiae deletion strains, locus YNL183C, strain NPR1, active compounds read low 1 | S. cerevisiae deletion strains, locus YNL209W, strain ssb2, active compounds read low 0.97 | S. cerevisiae deletion strains, locus YNL233W, strain BNI4, active compounds read low 0.945 | S. cerevisiae deletion strains, locus YNL248C, strain rpa49, active compounds read low 0.95 | S. cerevisiae deletion strains, locus YNL271C, strain bni1, active compounds read low 0.926 | S. cerevisiae deletion strains, locus YNL298W, strain CLA4, active compounds read low 0.986 | S. cerevisiae deletion strains, locus YNL307C, strain MCK1, active compounds read low 0.955 | S. cerevisiae deletion strains, locus YNL322C, strain KRE1 (second series), active compounds read low 0.969 | S. cerevisiae deletion strains, locus YNL322C, strain KRE1, active compounds read low 0.962 | S. cerevisiae deletion strains, locus YNR049C, strain mso1, active compounds read low 0.962 | S. cerevisiae deletion strains, locus YNR052C, strain pop2, active compounds read low 0.969 | S. cerevisiae deletion strains, locus YOL006C, strain TOP1, active compounds read low 1.23 | S. cerevisiae deletion strains, locus YOL012C, strain htz1 0.65 | S. cerevisiae deletion strains, locus YOL147C, strain pex11, active compounds read low 0.963 | S. cerevisiae deletion strains, locus YOR001W, strain rrp6, active compounds read low 0.982 | S. cerevisiae deletion strains, locus YOR061W, strain CKA2, active compounds read low 0.965 | S. cerevisiae deletion strains, locus YOR069W, strain VPS5, active compounds read low 0.955 | S. cerevisiae deletion strains, locus YOR070C, strain gyp1, active compounds read low 0.981 | S. cerevisiae deletion strains, locus YOR080W, strain dia2, active compounds read low 0.959 | S. cerevisiae deletion strains, locus YOR083W, strain WHI5, active compounds read low 0.934 | S. cerevisiae deletion strains, locus YOR106W, strain vam3, active compounds read low 0.882 | S. cerevisiae deletion strains, locus YOR136W, strain idh2, active compounds read low 0.963 | S. cerevisiae deletion strains, locus YOR144C, strain elg1, active compounds read low 0.971 | S. cerevisiae deletion strains, locus YOR184W, strain ser1, active compounds read low 1.08 | S. cerevisiae deletion strains, locus YOR231W, strain MKK1, active compounds read low 1.07 | S. cerevisiae deletion strains, locus YOR265W, strain rbl2, active compounds read low 0.955 | S. cerevisiae deletion strains, locus YOR270C, strain vph1, active compounds read low 0.924 | S. cerevisiae deletion strains, locus YOR290C, strain snf2, active compounds read low 0.902 | S. cerevisiae deletion strains, locus YOR316C, strain cot1, active compounds read low 0.95 | S. cerevisiae deletion strains, locus YPL051W, strain arl3, active compounds read low 0.937 | S. cerevisiae deletion strains, locus YPL055C, strain LGE1, active compounds read low 1.01 | S. cerevisiae deletion strains, locus YPL078C, strain atp4, active compounds read low 0.916 | S. cerevisiae deletion strains, locus YPL240C, strain hsp82, active compounds read low 0.963 | S. cerevisiae deletion strains, locus YPL256C, strain CLN2, active compounds read low 1.03 | S. cerevisiae deletion strains, locus YPR119W, strain clb2, active compounds read low 0.946 | S. cerevisiae deletion strains, locus YPR163C, strain tif3, active compounds read low 0.98 | S. cerevisiae deletion strains, locus YPR167C, strain met16, active compounds read low 0.959 | S. cerevisiae deletion strains, strain wtn01, active compounds read low 1.02 | S. cerevisiae strains, strain wild type, active compounds read low 0.98
active: S. cerevisiae deletion strains, locus YLR371W, strain rom2, active compounds read low 0.849 | S. cerevisiae deletion strains, locus YNL071W, strain lat1, active compounds read low 0.866 | S. cerevisiae deletion strains, locus YNL250W, strain rad50, active compounds read low 0.898 | S. cerevisiae deletion strains, locus YPL106C, strain sse1, active compounds read low 0.847 | S. cerevisiae deletion strains, locus YPR141C, strain kar3, active compounds read low 0.914
